From PubChem BioAssay
An excerpt weighted towards active compounds, which were near 5.7% of everything screened.
HT1080 IDH1KD tx – qHTS for induction of synthetic lethality in tumor cells producing 2HG: qHTS for the HT-1080-IDH1KD cell line | HT-1080 IDH1 knockdown viability, ATP luminescence, 48 h | Potency, µM (doses to about 46.1 µM), inactives show top-dose activity, negative = toxicity, usual class: cytotoxic | actives 2% (n = 360,000) | AID 686971, 2013;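 also: 0% = DMSO wells and -100% = cell-free medium wells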
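% activity derives from luminescence (CellTiter-Glo), normalised to DMSO and no-cell wells. HT-1080-IDH1KD cells, 750/well, had 48 h compound exposure at 37 °C.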
KB-3-1 cytotox – qHTS assay for MDR1-selective chemotherapeutics: Primary screen using the parental adenocarcinoma cell KB-3-1; KB-3-1 viability, CellTiter-Glo ATP luminescence, 72 h; Potency, µM (highest dose often 46.1 µM), most hits filed as cytotoxic; actives 1.4% (n = 400,000); also: nearly all actives have a fitted effect of over 60% in size
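KB-3-1 cells, DMEM (no phenol red) + 10% FBS; compound by pin transfer, 72 h, 37 °C. Readout: CellTiter-Glo luminescence after 10 min. Data normalized, curve-fitted.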
KB-V1 MDR tox – qHTS assay for MDR1-selective chemotherapeutics: Primary screen using the drug-selected MDR subline cells KB-V1 | KB-V1 MDR cells viability, CellTiter-Glo, 72 h | Potency, µM (doses to about 46.1 µM), most hits filed as cytotoxic | actives 3.4% (n = 400,000); also: nearly all actives have a fitted effect of over 60% in size
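Luminescent ATP read-out (CellTiter-Glo, 10 min) measures survival of drug-selected KB-V1 MDR cells after 72 h, 37 degrees C compound exposure. Medium: phenol-red-free DMEM, 10% FBS. Values from fitted concentration-response curves.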
HT1080NT lethal – qHTS for induction of synthetic lethality in tumor cells producing 2HG: qHTS for the HT-1080-NT fibrosarcoma cell line | HT-1080-NT fibrosarcoma viability, CellTiter-Glo ATP luminescence, 48 h | actives 1.6% (n = 360,000) | Potency, µM (series often up to 46.1 µM), without a hit: top-dose activity, negative = less viability, actives largely listed as cytotoxic;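 also: NT is the 2HG producing partner of a matched IDH1 knockdown line; 0% = DMSO-treated cells and -100% = media-only wells without cells; nearly all actives have a fitted effect of over 55% in size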
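HT-1080-NT; 750 cells/well; 5% FBS RPMI; 48 h compound, 37 degrees C; CellTiter-Glo luminescence; curve fitting and curve-class assignment.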
* marks the source's active call; other numbers are inactive results; [ ] = dose if it differs, or a comment. Calls follow the shape of the dose curve; as a rule, active = well fitted curve in the direction sought with a large enough effect; inconclusive = small, poorly fitted or top-dose-only effect, or another doubt; inactive = no such curve, though single readings can be large; an effect the other way counts as inactive or inconclusive. Unless noted, % is scaled to controls: 0 for no effect and ±100 for the full control effect; potency is read from the fitted curve at half-maximal effect.

Results for CC(=O)Nc1ccc(CC(=O)NCCC(c2ccccc2)c2ccccc2)cc1 ?
HT1080 IDH1KD tx: 33µM*; KB-3-1 cytotox: inactive; KB-V1 MDR tox: inactive; HT1080NT lethal: 26µM*

Results for CCOC(=O)NC1CCc2cc(OC)c(OC)c(OC)c2-c2ccc(SC)c(=O)cc21 (stereo unspecified) ?
HT1080 IDH1KD tx: 0.1µM*; KB-3-1 cytotox: 0.16µM*; KB-V1 MDR tox: 0.23µM*; HT1080NT lethal: 0.0092µM*

Results for CCOc1ccc(C(C)C)cc1S(=O)(=O)Nc1cccc(-c2ccc(N3CCOCC3)nn2)c1 ?
KB-3-1 cytotox: inactive; KB-V1 MDR tox: inconclusive

What do the screens show for `Cc1cc(C(=O)NC2CCCc3c2cnn3-c2cccc(C)c2C)no1` (stereo unspecified)?
HT1080 IDH1KD tx: inconclusive; KB-3-1 cytotox: 1.8µM*; KB-V1 MDR tox: inconclusive; HT1080NT lethal: -25%

Results for Cc1nc(NC(=S)NC(=O)c2cccs2)ccc1Br ?
HT1080 IDH1KD tx: 1%; KB-3-1 cytotox: inconclusive; KB-V1 MDR tox: inconclusive; HT1080NT lethal: -4%

How did COc1ccc(/C=N/Nc2cc(C)nc3c(C)cccc23)cc1 do in these assays?
HT1080 IDH1KD tx: inconclusive; KB-3-1 cytotox: inconclusive; KB-V1 MDR tox: inactive; HT1080NT lethal: inconclusive

What do the screens show for `O=C(NN=Cc1c(O)ccc2ccccc12)C1CC1`?
HT1080 IDH1KD tx: 12µM*; KB-3-1 cytotox: inconclusive; KB-V1 MDR tox: inconclusive; HT1080NT lethal: inconclusive

Results for CCOc1ccccc1NS(=O)(=O)c1ccc(-c2cnc(C3CC3)o2)cc1 ?
HT1080 IDH1KD tx: 0.21µM*; KB-3-1 cytotox: 0.29µM*; KB-V1 MDR tox: inconclusive; HT1080NT lethal: 0.21µM*

What do the screens show for `COc1ccc(-c2cnc3c(NC=O)cc(-c4ccc(C(=O)N5CCOCC5)cc4)cn23)cc1OC`?
HT1080 IDH1KD tx: 21µM*; KB-3-1 cytotox: inconclusive; KB-V1 MDR tox: inconclusive; HT1080NT lethal: inconclusive

How did Cc1cnnc2ccccc12 do in these assays?
KB-3-1 cytotox: inactive; KB-V1 MDR tox: inactive

Results for NC(c1csc(NC(=O)c2cccc(OC(F)(F)F)c2)n1)c1ccccc1Cl (stereo unspecified) ?
HT1080 IDH1KD tx: inconclusive; KB-3-1 cytotox: inconclusive; KB-V1 MDR tox: inactive; HT1080NT lethal: 23µM*

What do the screens show for `COc1ccc(O)c(C(=O)c2coc(=N)c(C(=O)Nc3ccc(SC(F)F)cc3)c2)c1`?
HT1080 IDH1KD tx: -14%; KB-3-1 cytotox: inactive; KB-V1 MDR tox: 23µM*; HT1080NT lethal: -10%

How did COc1cccc2c3cccc(OC)c3c3[nH]cnc3c12 do in these assays?
HT1080 IDH1KD tx: 21µM*; KB-3-1 cytotox: inconclusive; KB-V1 MDR tox: inconclusive; HT1080NT lethal: -26%

How did CCC(=O)N1CCc2cc(Br)cc(S(=O)(=O)NCCc3ccccc3)c21 do in these assays?
KB-3-1 cytotox: inactive; KB-V1 MDR tox: inactive

Results for Cc1ccc(C(=O)Nc2nc(-c3ccccn3)cs2)cc1S(=O)(=O)N1CCOCC1 ?
HT1080 IDH1KD tx: 4.6µM*; KB-3-1 cytotox: inactive; KB-V1 MDR tox: inconclusive; HT1080NT lethal: 18µM*

How did CN(C)CCCNC(=O)C[C@H]1C[C@H](C(=O)N2CCCCC2)[C@@]2(C)c3[nH]c4cc(-c5ccco5)ccc4c3CCN2C1=O do in these assays?
HT1080 IDH1KD tx: -19%; KB-3-1 cytotox: inactive; KB-V1 MDR tox: inactive; HT1080NT lethal: inconclusive

What do the screens show for `Cc1cc(C(C)(C)C)cc(C)c1C[n+]1ccc2ccccc2c1`?
HT1080 IDH1KD tx: inconclusive; KB-3-1 cytotox: 1.6µM*; KB-V1 MDR tox: inactive; HT1080NT lethal: inconclusive

What do the screens show for `N#CCC(=O)N/N=C/c1cn(Cc2cccc3ccccc23)c2ccccc12`?
HT1080 IDH1KD tx: 10µM*; KB-3-1 cytotox: inconclusive; KB-V1 MDR tox: inactive; HT1080NT lethal: inconclusive

How did CC(NC(=O)c1ccc(F)cc1)C1CC2CCC1C2 (stereo unspecified) do in these assays?
HT1080 IDH1KD tx: 13%; KB-3-1 cytotox: inactive; KB-V1 MDR tox: inactive; HT1080NT lethal: 5%

How did COc1ccccc1NC(=O)c1c(Nc2ccccc2F)sc(C(=O)Nc2cccc(Cl)c2)c1N do in these assays?
HT1080 IDH1KD tx: inconclusive; KB-3-1 cytotox: inactive; KB-V1 MDR tox: inactive; HT1080NT lethal: 15µM*

How did CCOC(=O)c1c(NC(=O)c2ccco2)n(C2CCCCC2)c2nc3ccccc3nc12 do in these assays?
HT1080 IDH1KD tx: 16µM*; KB-3-1 cytotox: inactive; KB-V1 MDR tox: inconclusive; HT1080NT lethal: inconclusive

What do the screens show for `CCOC(=O)c1ccc2c(c1)N(Cc1ccc(F)cc1Cl)C(=O)c1ccccc1S2(=O)=O`?
KB-3-1 cytotox: inactive; KB-V1 MDR tox: inactive

Results for COc1ccc(Cc2c(-c3ccco3)nc3ccc(Br)cn23)c(C)c1 ?
HT1080 IDH1KD tx: 21µM*; KB-3-1 cytotox: inactive; KB-V1 MDR tox: inactive; HT1080NT lethal: inconclusive

How did Cc1ccc2nc(C(Cl)(Cl)Cl)nc(N/N=C/c3ccncc3)c2c1 do in these assays?
HT1080 IDH1KD tx: -6%; KB-3-1 cytotox: inactive; KB-V1 MDR tox: inactive; HT1080NT lethal: -4%

What do the screens show for `Cc1ccc(N2C(N)=C(C#N)C(c3cccs3)C3=C2CC(C)(C)CC3=O)cc1` (stereo unspecified)?
HT1080 IDH1KD tx: -5%; KB-3-1 cytotox: inconclusive; KB-V1 MDR tox: 7.3µM*; HT1080NT lethal: 0%

Results for O=C(Nc1cc(Cl)ccc1Cl)c1cc([N+](=O)[O-])cc(Br)c1O ?
KB-3-1 cytotox: inactive; KB-V1 MDR tox: inactive

What do the screens show for `CCc1ccc(NS(=O)(=O)c2ccc(OC)c(C)c2)cc1`?
HT1080 IDH1KD tx: -29%; KB-3-1 cytotox: inactive; KB-V1 MDR tox: 18µM*; HT1080NT lethal: -13%

How did Cc1ccc(NC(=O)c2ccc(S(=O)(=O)N3CCC(C)CC3)cc2)nc1 do in these assays?
HT1080 IDH1KD tx: -25%; KB-3-1 cytotox: 26µM*; KB-V1 MDR tox: inconclusive; HT1080NT lethal: inconclusive

What do the screens show for `C/C(=N\NC(=O)C1(C)CC1(Br)Br)c1ccc([N+](=O)[O-])cc1` (stereo unspecified)?
HT1080 IDH1KD tx: 0%; KB-3-1 cytotox: inactive; KB-V1 MDR tox: inactive; HT1080NT lethal: 1%

How did COc1ccc(/C=N/NC(=O)c2cccnc2)cc1CSc1nc2ccccc2s1 do in these assays?
HT1080 IDH1KD tx: inconclusive; KB-3-1 cytotox: inconclusive; KB-V1 MDR tox: 12µM*; HT1080NT lethal: inconclusive

Results for COC(=O)C1=C(C)N(Cc2ccc(C)cc2)C(=O)/C1=C\c1ccc(O)c(OC)c1 ?
HT1080 IDH1KD tx: inconclusive; KB-3-1 cytotox: inactive; KB-V1 MDR tox: inconclusive; HT1080NT lethal: inconclusive

What do the screens show for `Cc1ccc(-n2c(=O)c3cccnc3n2CC(=O)Nc2ccc(Br)cc2)cc1C`?
KB-3-1 cytotox: inactive; KB-V1 MDR tox: inactive

Results for CCCOc1ccc(/C=C/C(=O)Nc2sc3c(c2C(=O)OCC)CCC(C)C3)cc1OC (stereo unspecified) ?
KB-3-1 cytotox: inactive; KB-V1 MDR tox: inactive

Results for CNS(=O)(=O)c1cn(CC(=O)N2CCN(c3ccc(C(C)=O)cc3)CC2)cc1S(=O)(=O)NC ?
KB-3-1 cytotox: inactive; KB-V1 MDR tox: inactive
